The supplement of paper PMC3334620
Whole data set: some 33,000 sequences, median “E-score (-0.5 to 0.5)” near -0.036, cut for the highest 2% near 0.37. The list comes from a sample in which the highest values are over-represented; it also holds similar and randomly drawn sequences.

What follows are sequences tested against T1, Yer064c (UniProt P40041) (assay: PBM E-score (8-mer binding enrichment) (E-score (-0.5 to 0.5)); higher = stronger / more preferred TF binding). Settings: protein concentration: 200 nM; construct: GST-full length.
T1 sequence: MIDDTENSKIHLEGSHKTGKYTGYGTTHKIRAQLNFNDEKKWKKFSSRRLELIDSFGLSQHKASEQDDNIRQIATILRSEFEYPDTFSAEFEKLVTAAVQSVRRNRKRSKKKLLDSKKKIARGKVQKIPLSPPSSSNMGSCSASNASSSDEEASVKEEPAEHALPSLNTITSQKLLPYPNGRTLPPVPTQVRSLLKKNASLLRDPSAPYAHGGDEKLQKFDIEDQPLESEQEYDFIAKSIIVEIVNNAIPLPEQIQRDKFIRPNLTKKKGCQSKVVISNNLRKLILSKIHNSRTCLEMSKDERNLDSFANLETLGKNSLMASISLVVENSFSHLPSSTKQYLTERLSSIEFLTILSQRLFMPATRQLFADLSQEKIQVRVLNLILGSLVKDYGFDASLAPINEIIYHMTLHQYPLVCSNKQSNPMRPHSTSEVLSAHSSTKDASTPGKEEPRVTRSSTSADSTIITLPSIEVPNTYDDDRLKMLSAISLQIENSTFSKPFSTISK
Experimental: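 Universal 'all 10-mer' protein binding microarrays (Agilent AMADID 015681) probed with GST-tagged S. cerevisiae TFs (full-length or DBD) made by in vitro transcription/translation (PURExpress), about 100-200 nM. Bound TF was detected with fluorescent anti-GST. Each ungapped 8-mer (which stands for itself and its reverse complement) is scored by the PBM enrichment score (E-score), a modified Wilcoxon-Mann-Whitney statistic from -0.5 to +0.5, computed with the Universal PBM Analysis Suite. Scale: above 0.35 generally sequence-specific binding.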
CCGTACGA was tested, and the “PBM E-score” value was -0.0292.
For AACTTTGG, the “PBM E-score” value was -0.0438.
For ATTCGCGA, the “PBM E-score” value was 0.122.
For ACTCAACT, the “PBM E-score” value was 0.337.
In the case of AGTCACTG, the “PBM E-score” value is reported as 0.457.
For ATGACTTA, the “PBM E-score” value was 0.475.
For ATCTCAGA, the “PBM E-score” value was -0.113.
In the case of CCCGTGCC, the “PBM E-score” value is reported as -0.103.
For GTGTCGAA, the “PBM E-score” value was -0.00343.
For ATTGGTCA, the “PBM E-score” value was 0.0959.
In the case of CACGCAAG, the “PBM E-score” value is reported as -0.11.
With AGCTTGGC the “PBM E-score” value was -0.115.
ACCTCCCT was tested, and the “PBM E-score” value was -0.107.
With AGCTACGG the “PBM E-score” value was -0.0957.
ATACTCAC was tested, and the “PBM E-score” value was 0.312.
In the case of TATCATAA, the “PBM E-score” value is reported as 0.0309.
For AATCATAC, the “PBM E-score” value was 0.451.
With GATGATGA the “PBM E-score” value was 0.256.
In the case of CGTGAGCC, the “PBM E-score” value is reported as 0.0694.
GCGAGTCC was tested, and the “PBM E-score” value was 0.262.
With TAGAGAGA the “PBM E-score” value was 0.0957.
GCTCATCC was tested, and the “PBM E-score” value was -0.0652.
For AGGCGACG, the “PBM E-score” value was -0.346.
For ATAGTCGC, the “PBM E-score” value was 0.389.
With AGATAGTA the “PBM E-score” value was 0.177.
For CGCACATC, the “PBM E-score” value was 0.00301.
AATCATGC was tested, and the “PBM E-score” value was 0.432.
With ACGTCACC the “PBM E-score” value was -0.162.
For ACAGTCAC, the “PBM E-score” value was 0.405.
AACCAGTA was tested, and the “PBM E-score” value was -0.0555.
AGTCAAGA was tested, and the “PBM E-score” value was 0.414.
With CACTAACA the “PBM E-score” value was 0.0977.
With CGTCTTCA the “PBM E-score” value was -0.115.
TCGCTCCA was tested, and the “PBM E-score” value was -0.0823.
In the case of ATTCATGG, the “PBM E-score” value is reported as 0.224.
ACAACGGT was tested, and the “PBM E-score” value was -0.116.
With ACTCACGC the “PBM E-score” value was 0.357.
GGAGACTA was tested, and the “PBM E-score” value was 0.375.
For GCTAATCC, the “PBM E-score” value was -0.145.
In the case of CTAGAAAC, the “PBM E-score” value is reported as 0.0516.
AGACAGCC was tested, and the “PBM E-score” value was -0.181.
In the case of ATGGAGTA, the “PBM E-score” value is reported as 0.182.
With AGCAGTCC the “PBM E-score” value was -0.0176.
AAGACTGA was tested, and the “PBM E-score” value was 0.347.
For ATTGGGAC, the “PBM E-score” value was 0.0416.
For CGCGTCTA, the “PBM E-score” value was -0.228.
AACTATCC was tested, and the “PBM E-score” value was -0.235.
With CTTAATAA the “PBM E-score” value was 0.136.
For AAAACCCT, the “PBM E-score” value was -0.047.
In the case of AAATGATA, the “PBM E-score” value is reported as 0.104.
AGAAGCAG was tested, and the “PBM E-score” value was -0.1.
With CACTAATC the “PBM E-score” value was 0.191.
For GGAGTCCA, the “PBM E-score” value was 0.243.
GGTAATCA was tested, and the “PBM E-score” value was 0.433.
ACGCATAC was tested, and the “PBM E-score” value was -0.135.
AGTTTCTC was tested, and the “PBM E-score” value was -0.105.
In the case of AAGAGTTG, the “PBM E-score” value is reported as 0.0206.
AATTGACG was tested, and the “PBM E-score” value was -0.178.
CCCTCCCA was tested, and the “PBM E-score” value was -0.298.
With AGGTCACG the “PBM E-score” value was -0.143.
ATCAGTCG was tested, and the “PBM E-score” value was 0.296.
With GAGAATTA the “PBM E-score” value was -0.167.
For CAAATCTC, the “PBM E-score” value was 0.0434.
With CCTCACCC the “PBM E-score” value was -0.213.
With TATAGTAA the “PBM E-score” value was 0.0693.
With ACAAGACG the “PBM E-score” value was -0.027.
For AAATCCCA, the “PBM E-score” value was -0.203.
With ACGCCTAG the “PBM E-score” value was -0.133.
For AATGAGTC, the “PBM E-score” value was 0.485.
ACGGCGGA was tested, and the “PBM E-score” value was -0.0257.
For ACGGCCGC, the “PBM E-score” value was -0.0196.
In the case of CCGAGCAA, the “PBM E-score” value is reported as -0.287.
In the case of CACTCATG, the “PBM E-score” value is reported as 0.222.
With AAGGCATA the “PBM E-score” value was -0.129.
With TACTGATA the “PBM E-score” value was 0.0643.
GGGAGTCA was tested, and the “PBM E-score” value was 0.477.
With AGATCTTA the “PBM E-score” value was 0.137.
GCCCATCC was tested, and the “PBM E-score” value was -0.0789.
For AGGCATCG, the “PBM E-score” value was -0.125.
AGTGATGA was tested, and the “PBM E-score” value was 0.261.
With AGTGATTG the “PBM E-score” value was 0.362.
For GAAGCGTA, the “PBM E-score” value was -0.151.
For GGGTAAAC, the “PBM E-score” value was 0.0204.
In the case of AGCAACTG, the “PBM E-score” value is reported as -0.155.
In the case of GATTCATA, the “PBM E-score” value is reported as 0.381.
With TCAAGTCA the “PBM E-score” value was 0.379.
For ATTCACAG, the “PBM E-score” value was 0.078.
With GACTAATA the “PBM E-score” value was 0.445.
With CGTTCACA the “PBM E-score” value was 0.0136.
With AAATCATC the “PBM E-score” value was 0.403.
In the case of AGACTATC, the “PBM E-score” value is reported as 0.35.
With GTTGGCAA the “PBM E-score” value was -0.14.
With AATGCCCT the “PBM E-score” value was -0.232.
GCAACTGC was tested, and the “PBM E-score” value was -0.0982.
With AATGAGGA the “PBM E-score” value was -0.00162.
With AAGCGGGA the “PBM E-score” value was -0.239.
With TGTCGTAA the “PBM E-score” value was -0.0131.
CTCATGAG was tested, and the “PBM E-score” value was 0.3.
For GGTCAAAA, the “PBM E-score” value was 0.0441.
With CTTCTGTA the “PBM E-score” value was -0.0492.
With AACGACTT the “PBM E-score” value was 0.177.
CTAGAGGC was tested, and the “PBM E-score” value was -0.0949.
In the case of ATTCCATA, the “PBM E-score” value is reported as -0.0291.
In the case of CAATCAGA, the “PBM E-score” value is reported as 0.208.
With TCTAGTCA the “PBM E-score” value was 0.447.
CCCAGAGG was tested, and the “PBM E-score” value was -0.276.
With GAGAATCA the “PBM E-score” value was 0.392.
With AAGTGCAG the “PBM E-score” value was 0.0456.
With GACTCGAC the “PBM E-score” value was 0.391.
For AAGTGACC, the “PBM E-score” value was -0.00564.
GGTACTTA was tested, and the “PBM E-score” value was -0.0396.
For GTTGTCGA, the “PBM E-score” value was -0.158.
In the case of ACATCGGA, the “PBM E-score” value is reported as 0.0356.
With GCCTGGGA the “PBM E-score” value was -0.343.
In the case of AAGAGCGC, the “PBM E-score” value is reported as 0.0664.
With GAGCTTCA the “PBM E-score” value was -0.142.
For AATCCTCG, the “PBM E-score” value was -0.0311.
For CATCAGTC, the “PBM E-score” value was 0.321.
For CGAGTCAC, the “PBM E-score” value was 0.477.
AACCAACC was tested, and the “PBM E-score” value was -0.128.
TACGCAGA was tested, and the “PBM E-score” value was 0.1.
In the case of CAGAATCA, the “PBM E-score” value is reported as 0.349.
AACGGTGC was tested, and the “PBM E-score” value was -0.101.
AGTGACCC was tested, and the “PBM E-score” value was -0.0592.
For CCGTCCTC, the “PBM E-score” value was -0.281.
For ACGCCATC, the “PBM E-score” value was -0.136.
With CGTGAGTA the “PBM E-score” value was 0.323.
In the case of CCCACGTC, the “PBM E-score” value is reported as -0.157.
AGTCAAAA was tested, and the “PBM E-score” value was 0.408.
TAGGGCGA was tested, and the “PBM E-score” value was 0.0759.
ATATGCAG was tested, and the “PBM E-score” value was 0.196.
AGTGACGC was tested, and the “PBM E-score” value was -0.182.
AGTCAACG was tested, and the “PBM E-score” value was 0.443.
CAGTACTC was tested, and the “PBM E-score” value was 0.24.
For GAAGATCA, the “PBM E-score” value was 0.02.
AATGAATT was tested, and the “PBM E-score” value was 0.0966.
GATTAACA was tested, and the “PBM E-score” value was 0.367.
With ATTAATTG the “PBM E-score” value was 0.238.
In the case of GAAGCCTA, the “PBM E-score” value is reported as -0.143.
For TGACTCAA, the “PBM E-score” value was 0.492.
In the case of CCAGAGTC, the “PBM E-score” value is reported as 0.38.
With CTAGGTAC the “PBM E-score” value was 0.0158.
In the case of ACTCACCT, the “PBM E-score” value is reported as 0.338.
In the case of AACTGACT, the “PBM E-score” value is reported as 0.404.
AATCACAC was tested, and the “PBM E-score” value was 0.39.
For AGAGACTA, the “PBM E-score” value was 0.347.
For ATGCTTTG, the “PBM E-score” value was -0.00054.
With GATTGGCC the “PBM E-score” value was -0.0787.
With ATTGATCC the “PBM E-score” value was 0.0238.
TGCTGAAA was tested, and the “PBM E-score” value was -0.0596.
For GGAGTCTA, the “PBM E-score” value was 0.172.
With ATTACTCA the “PBM E-score” value was 0.329.
With GAAGACTA the “PBM E-score” value was 0.444.
AGATAGGA was tested, and the “PBM E-score” value was -0.126.
For GGAGATCC, the “PBM E-score” value was -0.237.
For CGGAGTCA, the “PBM E-score” value was 0.477.
For AATCAACG, the “PBM E-score” value was 0.308.
AGGACTAC was tested, and the “PBM E-score” value was 0.341.
With TCTAGACA the “PBM E-score” value was 0.128.
For ACTTAACG, the “PBM E-score” value was 0.0504.
In the case of AACTCCGA, the “PBM E-score” value is reported as -0.0453.
In the case of AGTCATAT, the “PBM E-score” value is reported as 0.484.
In the case of ACCCACCC, the “PBM E-score” value is reported as 0.111.
TGGTAGAA was tested, and the “PBM E-score” value was -0.0551.
ATGATTAA was tested, and the “PBM E-score” value was 0.472.
ATGAGCCC was tested, and the “PBM E-score” value was -0.00355.
For AACGGTGT, the “PBM E-score” value was -0.021.
In the case of AGAGAACT, the “PBM E-score” value is reported as -0.0782.
With GATTAATC the “PBM E-score” value was 0.391.
For ATATAGTG, the “PBM E-score” value was 0.0402.
With AAGACTCT the “PBM E-score” value was 0.425.
For GATCGTAA, the “PBM E-score” value was -0.068.
